# D1 antagonist = human D1 dopamine receptor antagonism | P21728 | HEK293 TREx D1 cells, calcium flux, dopamine EC80; active compounds read low | activity change, negative = inhibition, % at 10 µM | 360,000 compounds, 3.2% hits; in the data active means activity change below about -30%; further: on the % scale 0 is the no-effect control and ±100 the full control effect
#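 Cells carrying a force-coupled, tetracycline-inducible human D1 receptor report calcium flux. Each well gets a 10 s baseline, compound with 180 s monitoring, then an EC80 dopamine stimulus with a second 180 s kinetic read.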
# TRPV1 PAM = potentiators of human vanilloid receptor 1 (TRPV1) | TRPV1-expressing cells, Fluo-8 calcium influx, capsaicin EC20 potentiation | potentiation, % at 8.33 µM | 320,000 compounds, 0.02% hits | AID 540277; in the data active means potentiation above about 80%; inconclusive means between about 30% and that limit; further: 0% is about no effect
# Target sequence (Q8NER1 whole entry, looked up): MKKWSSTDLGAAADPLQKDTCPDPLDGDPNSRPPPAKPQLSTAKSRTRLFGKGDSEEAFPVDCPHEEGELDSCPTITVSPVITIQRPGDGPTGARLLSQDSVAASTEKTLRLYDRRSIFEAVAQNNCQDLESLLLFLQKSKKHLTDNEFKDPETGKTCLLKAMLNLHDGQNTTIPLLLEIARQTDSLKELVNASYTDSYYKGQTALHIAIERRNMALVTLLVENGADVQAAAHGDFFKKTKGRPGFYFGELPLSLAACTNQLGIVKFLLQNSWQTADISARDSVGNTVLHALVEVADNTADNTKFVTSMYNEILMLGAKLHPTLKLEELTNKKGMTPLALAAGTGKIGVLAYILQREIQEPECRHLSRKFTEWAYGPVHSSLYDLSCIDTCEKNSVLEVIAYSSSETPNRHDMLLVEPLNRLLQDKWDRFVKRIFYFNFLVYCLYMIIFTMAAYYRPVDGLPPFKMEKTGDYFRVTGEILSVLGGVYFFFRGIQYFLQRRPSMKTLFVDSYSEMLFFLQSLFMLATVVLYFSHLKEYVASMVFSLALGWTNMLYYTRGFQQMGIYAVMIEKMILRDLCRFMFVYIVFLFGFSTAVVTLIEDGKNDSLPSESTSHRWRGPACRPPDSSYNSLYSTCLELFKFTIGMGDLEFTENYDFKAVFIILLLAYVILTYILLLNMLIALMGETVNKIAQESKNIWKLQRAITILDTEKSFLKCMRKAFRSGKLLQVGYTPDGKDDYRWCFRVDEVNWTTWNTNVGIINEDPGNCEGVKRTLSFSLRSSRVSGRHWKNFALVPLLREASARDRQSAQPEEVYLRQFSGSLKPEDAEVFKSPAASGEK
#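 Fluo-8 calcium influx in TRPV1-expressing cells, kinetic read (ex 480/em 520 nm). Compound added and read 3 min for agonist activity, followed by capsaicin at EC20 final and 2 min further read for enhancement.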
# TRPV1 ag = activates the human vanilloid receptor TRPV1. TRPV1-expressing cells, Fluo-8 calcium influx, agonist mode. activation, % at 8.33 µM. 320,000 compounds, 0.19% hits; in the data active means activation above about 80%; inconclusive means between about 30% and that limit; further: 0% is about no effect
#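 Cells expressing TRPV1 were dye-loaded with Fluo-8 and read kinetically: 10 s baseline, 3 min after compound (agonist portion), then 2 min after EC20 capsaicin (allosteric enhancer portion). Calcium-bound dye fluorescence at 480/520 nm.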
# D1 potentiator = potentiators of human D1 dopamine receptor; HEK293 TREx D1 cells, calcium flux, dopamine EC20 potentiation; 360,000 compounds, 0.036% hits; potentiation, % at 10 µM; P21728; in the data active means potentiation above about 30%; further: 0% is about no effect
# D1 agonist = agonists of human D1 dopamine receptor | P21728 | HEK293 T-REx D1 cells, calcium flux, agonist mode | activation, % at 2 µM | 360,000 compounds, 1% hits | AID 504660; in the data active means activation above about 30%; further: 0% is about no effect
#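 Inducible HEK293 T-REx D1 cells, force-coupled to calcium signalling, were plated at 4000 cells/well with tetracycline and held overnight at 30 C. After no-wash calcium dye loading, compound-evoked calcium rise over 180 s flagged agonists.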
# An asterisk follows results filed as active; u = inconclusive; x = no result given. Sampled rows, rich in hits. Any-hit rate of the full collection: about 4.2%.
SMILES,D1 antagonist,TRPV1 PAM,TRPV1 ag,D1 potentiator,D1 agonist
COC(=O)c1cc(NC(=O)CSc2ncn[nH]2)ccc1Cl,-44.0*,-0.5,1.8,-3.6,1.2
COc1ccc(NC(=O)CSc2nnc(NC(=O)Nc3ccccc3)s2)cc1OC,x,x,x,-1.9,7.2
O=C(NCCCN1CCN(c2cccc(Cl)c2)CC1)Nc1ccccc1C(F)(F)F,-55.3*,x,x,-1.4,32.4*
CCS(=O)(=O)c1ncc(Cl)c(C(=O)NCc2ccccc2)n1,-32.8*,x,x,-2.8,0.9
O=C1/C(=C\c2ccc(O)cc2)SC(=S)N1/N=C/c1ccc(O)cc1,-23.3,-7.0,14.1,4.3,110.8*
CCC(=O)N1CCc2cc(-c3csc(NC(=O)c4ccco4)n3)ccc21,-2.4,8.6,-1.8,-2.8,0.4
c1ccc(C2=NNC(c3ccco3)=Nc3ccccc32)cc1,-32.2*,-5.5,21.6,2.6,5.1
O=C(CCSCc1cnn(-c2ccccc2)c1-n1cccc1)NCc1ccc(Cl)cc1,-51.7*,x,x,0.7,-1.0
COc1ccc(CCCc2nnc(SCC(=O)Nc3cccc(C)c3)o2)cc1C,-17.8,x,x,-0.8,6.3
O=c1cc(-c2ccccc2)[nH]n1-c1nc2ccccc2s1,-35.9*,-22.1,-2.8,-8.4,-0.2
CC(C)(C)C1CCc2nc(NC(=O)Cc3ccccc3)sc2C1 (stereo unspecified),8.1,x,x,3.3,3.8
C=CCC1=C/C(=C\c2c(N)n3nc(CC(=O)N4CCCC4)sc3nc2=O)C=C(OC)C1=O,3.0,-27.8,u,3.5,109.1*
Cc1cc(C)n2nc(SCC(=O)N/N=C/c3ccccn3)nc2n1,-35.6*,-3.9,-0.6,1.4,1.2
O=C(O)CCC(=O)Nc1nnc(C(F)(F)F)s1,3.2,7.2,-0.8,-1.2,2.8
O=C(NC(N1CCOCC1)C(Cl)(Cl)Cl)c1ccc(Br)cc1 (stereo unspecified),4.8,-14.2,10.9,2.5,-0.5
O=C(Nc1nnc(SCc2ccccc2F)s1)c1ccco1,-82.4*,4.9,2.3,-7.4,2.6
O=C1N(Cc2cccc(Cl)c2)C[C@@H]2C[C@@H](c3cccc4ncccc34)N3CCC[C@@]123,-34.8*,-3.5,9.4,-4.4,2.9
CCOC(=O)c1c(C)[nH]c(CCC(=O)NCc2ccc(CC)cc2)c1C,-4.0,x,x,-3.2,0.2
Cc1ccc(-c2onc(C)c2C)cc1S(=O)(=O)NC1CCCCC1,-62.5*,x,x,-7.9,4.3
Cc1cc(C)c(OCC(=O)N(Cc2ccco2)Cc2ccco2)c(C)c1,-11.4,x,x,-3.6,9.1
COc1ccc(S(=O)(=O)c2c(Nc3ccc(F)cc3)sc(C(=O)c3ccc4c(c3)OCO4)c2N)cc1,22.7,x,x,-2.2,43.1*
O=S(=O)(Cc1cc(-c2ccc(Cl)cc2)no1)c1ccccc1,-18.9,8.6,-1.8,-3.4,2.7
COc1ccc(-c2nc(CNS(=O)(=O)c3ccc(C)cc3)cs2)cc1,-2.9,x,x,-0.3,13.3
O=S(=O)(c1ccc(Cl)cc1)N1CCN(C(=S)Nc2ccc(F)c(Cl)c2)CC1,-36.7*,21.9,6.3,-6.3,14.8
Cc1nn(C2CCS(=O)(=O)C2)c(Cl)c1/C=C/C(=O)OCC(=O)c1c[nH]c2ccccc12 (stereo unspecified),-23.8,1.6,-3.8,0.3,5.6
SMILES,D1 antagonist,TRPV1 PAM,TRPV1 ag,D1 potentiator,D1 agonist
CCCCCCN1C=CC(=C/C=C(\C#N)C(=O)OCC)C=C1,-6.6,-20.9,u,-4.8,178.2*
CC(=O)Nc1nc(C2COc3ccccc3O2)cs1 (stereo unspecified),-16.2,-8.4,9.2,-1.7,3.3
CSc1cccc(NC(=O)Cn2c(=O)n(Cc3ccccc3)c(=O)c3sc4ccccc4c32)c1,1.5,x,x,-1.9,6.3
Cc1ccc(C23CC4CC(CC(CN)(C4)C2)C3)cc1,22.2,-4.4,-1.9,-5.7,42.1*
CC(C)CC(NC(=O)C1CCC(C)CC1)C(=O)Nc1ccccc1F (stereo unspecified),10.2,-12.2,25.4,-4.2,1.5
CN(C)c1ccc(/C=C2\C(=N)N3N=C(CC(=O)N4CCCC4)SC3=NC2=O)cc1Br,-28.4,-5.4,-0.5,4.3,2.2
COc1ccc2cc(C(=O)NCc3ccc4c(c3)CCN4C(=O)c3ccc(C)cc3)[nH]c2c1,-26.2,x,x,0.6,1.1
O=C(COc1ccccc1[N+](=O)[O-])Nc1cc(-c2nc3cc(Cl)ccc3o2)ccc1Cl,-45.2*,x,x,-2.1,0.3
CC(=O)Nc1nc2c(ccc3ccccc32)s1,-22.7,17.3,-3.9,-6.0,-1.5
Cc1ccc(-n2nc(CO)c(C(=O)NCCCc3ccccc3)n2)cc1C,-24.2,x,x,-3.2,13.7
COc1ccc(CN2CCN(c3cc(C)nc4c5c(C)cc(C)nc5nn34)CC2)cc1F,-38.3*,-2.1,25.0,-2.7,1.0
O=C(COCc1cc(-c2cccs2)on1)NCc1ccc(Cl)cc1,-3.1,x,x,1.9,-2.0
COc1ccc(C)cc1NC(=O)C1CCC(CNS(=O)(=O)c2ccc3c(c2)CCCC(=O)N3)CC1 (stereo unspecified),35.3,x,x,2.0,1.9
CCOc1ccc(-c2nnc3ccc(SCC(=O)Nc4nc5ccccc5s4)nn23)cc1,7.5,-6.7,-2.8,-10.1,0.0
Cc1ccc(NC(=O)c2oc3c(c2C)-c2[nH]ncc2CC3)c(Cl)c1,-43.4*,x,x,2.8,0.1
COc1cccc(N=Cc2c[nH][nH]c2=O)c1,-30.7*,-11.7,4.1,-4.1,0.6
CCOC(=O)c1ccc(NC(=O)c2c(NCc3ccc(OC)c(OC)c3OC)sc3c2CCC(C)C3)cc1 (stereo unspecified),12.4,x,x,1.2,0.2
Cc1ccc(-n2nc(C)c(C(=O)NCCCN3CCN(c4ccccc4F)CC3)c2-n2cccc2)cc1,-46.7*,x,x,-3.6,21.8
CSc1ccc(CCNC(=O)C2CCN(c3nc4ccccc4nc3C(F)(F)F)CC2)cc1,5.0,x,x,-1.5,1.4
Cn1cc(CCNCc2cn[nH]c2-c2ccc(-c3ccccc3)cc2)cn1,-0.3,6.1,1.2,-6.0,2.5
Cc1nc2ccccc2n1C1CCN(CC(=O)NCc2ccc(F)cc2)CC1,-43.4*,6.0,-4.3,-1.4,1.0
CCS(=O)(=O)c1ncc(Cl)c(C(=O)N2CCN(c3cccc(Cl)c3)CC2)n1,-30.6*,x,x,-4.2,4.7
O=C(NCCCN1CCOCC1)c1cccs1,-34.6*,2.1,2.0,6.0,8.0
COc1ccc(CN2CCN(c3ccccc3OC)CC2)c(OC)c1,-45.7*,-30.3,1.5,4.5,3.6
COc1ccc(CCn2c3c(c(=O)[nH]c2=O)C(NC(=O)c2ccccc2F)(C(F)(F)F)C(=O)N3)cc1OC (stereo unspecified),0.0,x,x,1.6,0.7
